USP1 inh: blocks the human USP1/UAF1 deubiquitinase complex | O94782 | recombinant USP1/UAF1, Ub-Rhodamine cleavage fluorescence | Potency, µM (top dose mostly 57.1 µM), for the others: at the highest dose activity change, negative = inhibition, most hits filed as inhibitors | actives 0.23% (n = 390,000) | AID 743255; further: potency means the concentration at half of the fitted maximal effect; on the % scale 0 is the no-effect control and ±100 the full control effect; nearly all actives have a fitted effect of over 60% in size
Target sequence (O94782 whole entry, looked up): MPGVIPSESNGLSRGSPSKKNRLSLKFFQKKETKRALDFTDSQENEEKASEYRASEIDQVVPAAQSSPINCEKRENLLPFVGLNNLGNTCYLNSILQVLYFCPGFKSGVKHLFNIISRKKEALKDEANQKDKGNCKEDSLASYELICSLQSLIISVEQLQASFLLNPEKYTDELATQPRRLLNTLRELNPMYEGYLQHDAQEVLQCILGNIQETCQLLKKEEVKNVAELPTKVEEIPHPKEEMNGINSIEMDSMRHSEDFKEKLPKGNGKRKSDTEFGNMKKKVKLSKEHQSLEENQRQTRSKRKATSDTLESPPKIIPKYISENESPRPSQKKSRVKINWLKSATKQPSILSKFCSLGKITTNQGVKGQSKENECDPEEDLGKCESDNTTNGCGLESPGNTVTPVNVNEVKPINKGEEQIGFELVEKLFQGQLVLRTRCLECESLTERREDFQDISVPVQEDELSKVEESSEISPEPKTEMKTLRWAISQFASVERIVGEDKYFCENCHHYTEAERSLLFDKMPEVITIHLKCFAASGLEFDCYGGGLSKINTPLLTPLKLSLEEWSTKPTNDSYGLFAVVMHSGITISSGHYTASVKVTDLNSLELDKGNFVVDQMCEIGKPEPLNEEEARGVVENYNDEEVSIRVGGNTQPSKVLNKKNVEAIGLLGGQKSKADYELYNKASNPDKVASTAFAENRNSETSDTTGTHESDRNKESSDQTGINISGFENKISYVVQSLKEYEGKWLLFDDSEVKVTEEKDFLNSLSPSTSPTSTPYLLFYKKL
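1 nM enzyme complex + cpd, 15 min RT; start with Ub-Rho 150nM final; kinetic fluorescence ex 480/em 540, 6 reads q60 s. Buffer 50mM HEPES pH 7.8, 0.5mM EDTA, 0.1 mg/ml BSA, 1mM TCEP, 0.01% Tween-20.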
IL1B secr inh: blocks inflammasome-driven IL-1 beta release. THP-1 LPS/ATP IL-1B secretion, AlphaLISA, 16 h; stronger effect = lower value. activity change, % at 57.5 µM. actives 4.7% (n = 360,000); in the data active means activity change below about -50%; inconclusive means mostly about -30% to -49%; further: on the % scale 0 is the no-effect control and ±100 the full control effect
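THP-1 cells pretreated 1 hr with compounds (up to 57.5 uM final), then stimulated with LPS (250 ng/mL final) plus ATP (1.25 mM final); secreted IL-1B measured by AlphaLISA after 16 hr, decreased signal indicating inhibition.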
ATXN2 expr inh: reduces ATXN2 reporter expression in HEK-293 cells; HEK-293 ATXN2-luciferase reporter, luminescence, 24 h; Potency, µM (top dose mostly 57 µM), for the others: top-dose activity change, negative = inhibition, most hits filed as inhibitors; actives 0.72% (n = 360,000); AID 1745845; further: potency means the concentration at half of the fitted maximal effect; on the % scale 0 is the no-effect control and ±100 the full control effect; nearly all actives have a fitted effect of over 55% in size
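ATXN2-luciferase reporter cells (luciferase flanked by upstream and downstream ATXN2 gene portions) were treated 24 h at 37 °C with compounds at up to 57 uM. SteadyGlo luminescence gave expression; GF-AFC fluorescence gave viability.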
USP2a block: USP2a (human) protease inhibition; USP2 core, Ub-CHOP2 coupled fluorogenic reporter, 485/531; AID 463254; Potency, µM (doses to about 38.3 µM), without a hit: top-dose activity change, negative = inhibition, usual class: inhibitors; actives 0.01% (n = 330,000); O75604;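 further: potency means the concentration at half of the fitted maximal effect; plate controls were DMSO wells for no effect and full inhibition by NEM control for full effect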
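Deubiquitinase activity read as fluorescence (485/531 nm) after Ub-CHOP2 cleavage activates the enterokinase reporter on its substrate; USP2 core 10nM, Ub-CHOP2 and substrate 25nM each, 30min compound preincubation then 60min RT; data normalized to NEM, curves fitted.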
S2 tox: reduces viability in counter-screen for ATXN expression inhibitors. AID 651635. S2 cells (HEK-293 line with an ATXN2-luciferase reporter) viability, CellTiter-Fluor protease fluorescence, 24 h. Potency, µM (doses to about 56.7 µM), hits mostly cytotoxic. actives 0.49% (n = 400,000); further: potency means the concentration at half of the fitted maximal effect; nearly all actives have a fitted effect of over 40% in size
An asterisk follows results filed as active; i = inactive; ? = inconclusive; / = not tested or not shown; [ ] = another dose, or the depositor's remark. In the library only some 4.8% were active in any assay of this set; here they are far more common. Unless noted, the call rests on the fitted dose curve; in most records, active means well fitted curve in the direction sought with a large enough effect; inconclusive means small, poorly fitted or top-dose-only effect, or another doubt; inactive means no such curve, though single readings can be large; an effect the other way counts as inactive or inconclusive.

SMILES	USP1 inh	IL1B secr inh	ATXN2 expr inh	USP2a block	S2 tox
Cc1ccc(S(=O)(=O)CCC(=O)Nc2nnc(-c3ccc(F)cc3)o2)cc1	-5%	-59*	5%	0%	i
Cc1ccccc1-c1nnn(CC(=O)NC(=O)NC2CCCC2)n1	-5%	-54*	-12%	0%	i
COc1ccccc1NCC(O)Cn1c2ccccc2c2ccccc21 (centres undefined)	-14%	-7	-17%	1%	i
O=C(N/N=C\C=C\c1ccc2c(c1)OCO2)c1ccc(F)cc1	-10%	-16	2%	0%	i
Cc1cc(=O)[nH]c(SCC(=O)N2C(C)CCCC2C)n1 (centres undefined)	-2%	22	2%	3%	i
COc1ccc(NCc2nnc(SCc3ccc(Cl)cc3)n2-c2ccccc2)cc1	-20%	-53*	?	-15%	?
CC(=O)N(c1onc(C)c1C)S(=O)(=O)c1ccc(N)cc1	/	/	-3%	/	i
CCSc1sccc1C1C(C#N)=C(N)N(c2cccnc2)C2=C1C(=O)CCC2 (centres undefined)	-4%	0	-16%	-2%	i
CC(C)N(Cc1ccccc1)C(=O)COC(=O)/C=C/c1cnc2ccccc2n1	-21%	-201*	/	0%	i
Cc1cc(C)c2nc(C)cc(Nc3cccc(C(=O)O)c3)c2c1	-21%	/	7%	/	i
CC(=O)C1=C(C)NC(SCC(=O)c2ccc(Cl)cc2Cl)=C(C#N)C1c1ccco1 (centres undefined)	?	-54*	-5%	-9%	i
O=C1CC(c2ccc(Cl)cc2)Oc2ccc(Cl)cc21 (centres undefined)	-13%	-87*	-4%	/	i
O=S(=O)(c1ccc(-c2cc(C(F)(F)F)on2)s1)N1CCN(c2ccc(F)cc2)CC1	-21%	/	/	/	/
COc1ccc(Oc2nc(-c3ccccn3)nc3ccccc23)cc1	-2%	-93*	-35%	-4%	?
COc1ccccc1N1CCN(C(=O)c2ccc(Nc3nc4ccccc4n4nnnc34)cc2)CC1	?	/	9%	/	i
C[C@H](CN1CCCC1)C(=O)c1ccc(C(F)(F)F)cc1	/	/	1%	/	i
C[C@]12C=CC(=O)C=C1CC[C@@H]1[C@@H]2[C@@H](O)C[C@@]2(C)[C@H]1CC[C@]2(O)C(=O)COC(=O)CCC(=O)O	-14%	?	-4%	0%	?
Cc1cc(C)c2c(N)c3cccc(C)c3nc2n1	-17%	-99*	13µM*	-1%	/
CC1(C(=O)NC2CCCCC2)CCC(=O)N1C1CCN(Cc2ccccc2)CC1 (centres undefined)	/	-5	7%	/	i
Cc1ccc(NC(=O)C(Cc2ccccc2)NS(=O)(=O)c2ccc3c(c2)oc(=O)n3C)cc1F (centres undefined)	6%	/	-10%	/	i
CC(C)(C)NCc1cc(Br)ccc1OCc1cccs1	-3%	-59*	-13%	3%	i
Nc1n[nH]c(N)c1N=Nc1ccccc1	0%	-66*	2%	0%	i
Cc1nc(-c2cccc(NC(=O)c3ccc(-n4cccn4)cc3)c2)cs1	-16%	-51*	-7%	-2%	i
Cc1cc(C)nc(SC2=CS(=O)(=O)c3ccccc32)n1	-17%	-98*	?	-5%	?
CCOc1ccc2nc(C)cc(Nc3ccc4c(c3)OCCO4)c2c1	-2%	-100*	?	0%	?
SMILES	USP1 inh	IL1B secr inh	ATXN2 expr inh	USP2a block	S2 tox
CCOc1ccccc1C(=O)OCC(=O)Nc1cc(S(=O)(=O)N2CCOCC2)ccc1C	-25%	0	5%	0%	i
Cc1ccc(NC(=O)c2nc[nH]c2C(=O)N2CCN(C(=O)OC(C)(C)C)CC2)cc1	?	-16	-5%	-5%	i
COc1cc(=O)n2c(c1C(=O)NC(C)c1ccco1)CCN(Cc1ccnc3ccccc13)CC2 (centres undefined)	/	/	/	/	i
Cc1ccc2[nH]c(=O)c(CN(Cc3ccc4c(c3)OCO4)Cc3nnnn3Cc3ccco3)cc2c1	-27%	-59*	-1%	0%	i
CC(=O)c1ccc(O)c(C(N)=O)c1	/	/	3%	/	i
CCCCCCCCCCCCCCC(O)C[N+](C)(CCO)CCO (centres undefined)	-18%	-100*	-38%	/	?
Cc1cc(=O)[nH]c2nc3ccccc3n12	-19%	-2	/	/	/
NC(=O)CSc1oc(-c2cccs2)nc1S(=O)(=O)c1ccc(Br)cc1	?	/	9%	/	i
COC(=O)[C@H](CC(C)C)N1Cc2cc(OC)cc(OC)c2-c2ccccc2S1(=O)=O	-28%	-7	7%	-2%	?
CCC(=O)N1CCN(c2ccccc2NC(=O)c2ccc([N+](=O)[O-])o2)CC1	-16%	-55*	-32%	3%	i
COc1ccc(N(C)C(=O)c2ccc(NC(=O)CCS(=O)(=O)c3cccs3)cc2)cc1	-13%	33	22%	-1%	i
CC(C)Nc1cc(C(C)(C)C)nc2c(-c3ccccc3)cnn12	-16%	-70*	63%	-2%	i
CCOC(=O)/C=C/C(=O)OCC(=O)NCc1ccccc1	-5%	-91*	/	-6%	i
CCN1CCN(C2=CC3=CC(=C(C#N)C#N)CCC3CC2)CC1 (centres undefined)	28µM*	?	-11%	?	i
COc1cccc(/C=C/C(=O)c2ccc(C)c([N+](=O)[O-])c2)c1	-22%	-83*	-6%	-3%	i
COc1ccc(NC(=O)CSCC(=O)Nc2ccccc2C(=O)N2CCCCC2)cc1	-16%	-6	-20%	2%	?
CC1=C(C(=O)N2CCOCC2)CC(CC(=O)NC(c2ccccc2)c2ccccc2)C(=O)N1Cc1ccc(F)cc1 (centres undefined)	-22%	12	6%	/	i
CCOc1ccc(N/C(C)=C\C(=O)c2ccc3c(c2)OCCO3)cc1	-10%	-11	18%	-4%	?
Cc1ccc(-c2nnc(Nc3ccc(C(=O)N(C)C)cc3)c3ccccc23)cc1S(=O)(=O)N(C)C	-22%	/	-1%	/	i
Cc1ccccc1NC(=O)/C=C/c1ccc([N+](=O)[O-])s1	-20%	-102*	10µM*	4%	10µM*
O=c1c2ccccc2nc(/C=C/c2cc(Br)ccc2O)n1CCO	-11%	-98*	/	/	i
O=C(C1CCCN(c2ncnc3c2nc2n3CCCCC2)C1)N1CCN(c2cccc(Cl)c2)CC1 (centres undefined)	-22%	?	/	-5%	14µM*
Oc1ccccc1Nc1nc(NCc2ccco2)c2ccccc2n1	-20%	-63*	/	2%	i
